Inconclusive results are not listed. Active and inactive are the calls of the source. How the source made its calls: active means hit-call score of the fitted dose curve at least 0.9, where 1 is the maximum; inconclusive means response in the unintended direction; inactive means score below 0.9.
Assays:
[1] = TOX21_p53_BLA_p2_viability: Viability Assessment in the Tox21 HCT-116 p53 Agonism Beta-lactamase Assay, Phase 2 (AID 2283591);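 further: compound exposure lasted 16 h at 37 °C; actives lower the ATP signal meaning cytotoxicity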
How it was run: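 HCT-116 p53-bla cells (4000/well) rested 5 h at 37C, then received compounds in DMSO (217-fold dilution) for 16 h at 37C, 5% CO2. After the CCF4 read, CellTiter-Glo was added; ATP luminescence was read after 30 min at room temperature.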

[2] = target: Cellular tumor antigen p53 (Homo sapiens) (UniProt P04637); experiment: TOX21_p53_BLA_p2_ratio: Tox21 HCT-116 p53 Agonism Beta-lactamase Assay, Ratio, Phase 2 (AID 2283592)
Chain of Cellular tumor antigen p53 (Homo sapiens) (P04637 whole entry, looked up): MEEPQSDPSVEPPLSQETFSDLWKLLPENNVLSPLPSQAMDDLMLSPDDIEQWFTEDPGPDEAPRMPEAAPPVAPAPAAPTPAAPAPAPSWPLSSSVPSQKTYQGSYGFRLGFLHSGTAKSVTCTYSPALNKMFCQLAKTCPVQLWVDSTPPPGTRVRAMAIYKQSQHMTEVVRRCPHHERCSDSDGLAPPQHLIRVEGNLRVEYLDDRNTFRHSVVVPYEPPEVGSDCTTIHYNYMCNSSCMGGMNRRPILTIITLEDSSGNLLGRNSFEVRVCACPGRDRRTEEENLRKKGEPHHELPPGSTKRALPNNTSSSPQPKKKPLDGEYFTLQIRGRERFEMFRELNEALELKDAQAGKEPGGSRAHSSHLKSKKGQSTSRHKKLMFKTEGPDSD
How it was run: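 Gain-of-signal p53 agonism was scored from the beta-lactamase FRET ratio (460/530 nm, 405 nm excitation) in HCT116 cells treated 16 h at 37C, 5% CO2, with DMSO serving as negative control and baseline.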

[3] = TOX21_p53_BLA_p3_viability: Viability Assessment in the Tox21 HCT-116 p53 Agonism Beta-lactamase Assay, Phase 3 (AID 2283593);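 further: cells exposed to compound for 16 h before reading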
How it was run: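 HCT-116 cells (4000/well) rested 5 h at 37C, then got DMSO compounds by pin tool (217-fold dilution) for 16 h at 37C, 5% CO2. After the bla read, CellTiter-Glo was added and luminescence read at 30 min, room temperature.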

[4] = target: Cellular tumor antigen p53 (Homo sapiens) (UniProt P04637); experiment: TOX21_p53_BLA_p3_ratio: Tox21 HCT-116 p53 Agonism Beta-lactamase Assay, Ratio, Phase 3 (AID 2283596)
How it was run: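 HCT116 p53-bla cells (4000/well) given compound in DMSO (217-fold dilution) after 5 h, incubated 16 h at 37C. CCF4-AM substrate 2 h at room temperature; 460/530 nm emission ratio, gain fitted against DMSO.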

[5] = TOX21_p53_BLA_p4_viability: Viability Assessment in the Tox21 HCT-116 p53 Agonism Beta-lactamase Assay, Phase 4 (AID 2283597);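 further: hits lower the luminescence signal meaning cytotoxicity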
How it was run: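 Following a 16 h exposure at 37C, the treated HCT116 wells were first read for the FRET ratio. They were then lysed with CellTiter-Glo, and ATP luminescence was recorded after 30 min at room temperature.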

[6] = target: Cellular tumor antigen p53 (Homo sapiens) (UniProt P04637); experiment: TOX21_p53_BLA_p5_ratio: Tox21 HCT-116 p53 Agonism Beta-lactamase Assay, Ratio, Phase 5 (AID 2283599)
How it was run: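 HCT-116 cells carrying a p53-inducible beta-lactamase reporter were seeded at 4000 cells/well and dosed after 5 h with compound in DMSO (217-fold dilution). After 16 h at 37C, CCF4-AM substrate was added for 2 h, and the 460/530 nm emission ratio was scored as gain-of-signal versus DMSO.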

[7] = TOX21_p53_BLA_p5_viability: Viability Assessment in the Tox21 HCT-116 p53 Agonism Beta-lactamase Assay, Phase 5 (AID 2283600)
How it was run: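 After the 460/530 nm beta-lactamase measurement, the wells received an ATP-detection luciferase reagent; signal was read 30 min later at RT. Compound treatment lasted 16 h on cells pre-incubated 5 h post-seeding.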

[8] = target: Cellular tumor antigen p53 (Homo sapiens) (UniProt P04637); experiment: TOX21_p53_BLA_p4_ratio: Tox21 HCT-116 p53 Agonism Beta-lactamase Assay, Ratio, Phase 4 (AID 2283601)
How it was run: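 HCT116 cells carrying an inducible beta-lactamase reporter were plated at 4000 cells/well, rested 5 h, then exposed to compounds in DMSO (217-fold dilution) for 16 h at 37C. CCF4-AM substrate was loaded 2 h at room temperature; 460/530 nm emission ratio scored gain-of-signal versus DMSO.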

Measured: AC50

Cc1cccc(N(C)C(=S)Oc2ccc3c(c2)CCC3)c1
inactive: [1] | [2] | [3] | [4] | [5] | [6] | [7] | [8]

CC(C)[C@@H]1CC[C@@H](C)C[C@H]1OC(=O)c1ccccc1O
active: [3] 37.3 µM
inactive: [1] | [2] | [4] | [5] | [6] | [7] | [8]

CC1=C(/C=C/C(C)=C/C=C/C(C)=C\C=O)C(C)(C)CCC1
active: [1] 72.1 µM | [3] 64.9 µM | [4] 75.3 µM | [5] 80.9 µM | [6] 66.7 µM | [7] 74.6 µM
inactive: [2] | [8]

O=C(O)c1c(Cl)c(Cl)c(Cl)c(Cl)c1-c1c2cc(I)c(=O)c(I)c-2oc2c(I)c(O)c(I)cc12
active: [1] 37.2 µM | [3] 13.6 µM | [5] 44.1 µM | [8] 43.1 µM
inactive: [2] | [4] | [6] | [7]

Cc1cc(/C=C/c2ccc3cc(N(C)C)ccc3[n+]2C)c(C)n1-c1ccccc1
inactive: [3] | [7]
active: [1] 16.7 µM | [2] 13.4 µM | [4] 16.1 µM | [5] 16.6 µM | [6] 15.8 µM | [8] 20.1 µM

C=COCC1CCC(CO)CC1 (stereo unspecified)
inactive: [1] | [2] | [3] | [4] | [5] | [6] | [7] | [8]

CCCN(CCc1cccs1)[C@H]1CCc2c(O)cccc2C1
inactive: [1] | [2] | [3] | [4] | [5] | [6] | [7] | [8]

O=C1NCN(c2ccccc2)C12CCN(CCCC(c1ccc(F)cc1)c1ccc(F)cc1)CC2
active: [1] 37.3 µM | [2] 39.1 µM | [3] 35.9 µM | [4] 42.2 µM | [5] 23 µM | [6] 45 µM | [7] 35.1 µM | [8] 26.7 µM

CC(C(=O)O)c1ccc(C2CCCCC2)c2ccccc12 (stereo unspecified)
inactive: [1] | [2] | [3] | [4] | [6] | [7] | [8]
active: [5] 31.1 µM

CN(C/C=C/c1ccccc1)Cc1cccc2ccccc12
inactive: [1] | [2] | [3] | [4] | [5] | [6] | [7] | [8]

Cc1c(C)n(Cc2ccccc2)c2ccc(C(=O)OCCN(C)C)cc12
inactive: [1] | [2] | [3] | [4] | [6] | [7] | [8]
active: [5] 18.3 µM

NCCCC[C@H](NC(=O)[C@@H]1CCCN1C(=O)[C@@H]1CSSC[C@H](N)C(=O)N[C@@H](Cc2ccc(O)cc2)C(=O)N[C@@H](Cc2ccccc2)C(=O)N[C@@H](CCC(N)=O)C(=O)N[C@@H](CC(N)=O)C(=O)N1)C(=O)NCC(N)=O
inactive: [1] | [2] | [3] | [4] | [5] | [6] | [7] | [8]

N=C(N)c1ccc(OCCCOc2ccc(C(=N)N)cc2)cc1
inactive: [1] | [2] | [3] | [4] | [5] | [6] | [7] | [8]

Nc1cc(S(=O)(=O)O)cc2cc(S(=O)(=O)O)cc(O)c12
inactive: [1] | [2] | [3] | [4] | [5] | [6] | [7] | [8]

CCn1cc(C(=O)O)c(=O)c2cc(F)c(N3CCNC(C)C3)c(F)c21 (stereo unspecified)
inactive: [1] | [2] | [3] | [4] | [5] | [6] | [7] | [8]

CCOC(=O)COc1ccc2c(=O)cc(-c3ccccc3)oc2c1
inactive: [1] | [2] | [3] | [4] | [5] | [6] | [7] | [8]

CCCCCCCCCCCCCCCCCCNC(=O)OC1CCN(C(=O)OC[C@H](COC(=O)N(Cc2cccc[n+]2CC)C(=O)c2ccccc2OC)OC)CC1
active: [5] 30.2 µM | [6] 35.7 µM | [8] 38.4 µM
inactive: [1] | [2] | [3] | [4] | [7]

C#C[C@]1(O)CC[C@H]2[C@@H]3[C@H](C)CC4=C(CCC(=O)C4)[C@H]3CC[C@@]21C
inactive: [1] | [2] | [3] | [4] | [5] | [6] | [7] | [8]

N[C@H](C(=O)O)[C@@H]1CC(Cl)=NO1
active: [1] 15.8 µM | [2] 5.51 µM | [3] 9.5 µM | [4] 5.91 µM | [5] 13.7 µM | [6] 5.35 µM | [7] 11.4 µM | [8] 5.46 µM

C=CC(=O)Nc1cc2c(Nc3ccc(F)c(Cl)c3)ncnc2cc1OCCCN1CCOCC1
inactive: [1] | [2] | [5] | [6] | [7]
active: [3] 38.7 µM | [4] 25.4 µM | [8] 7.82 µM

O=C1c2c(O)cccc2[C@H]([C@@H]2O[C@H](CO)[C@@H](O)[C@H](O)[C@H]2O)c2cc(CO)cc(O)c21
inactive: [1] | [2] | [3] | [4] | [5] | [6] | [7] | [8]

O=[N+]([O-])c1ccc(O)c2ncccc12
active: [5] 23 µM
inactive: [1] | [2] | [3] | [4] | [6] | [7] | [8]
